Screens as filed in PubChem BioAssay.
The list is not random: actives were taken first. Their share in the collection is about 19%.
HT1080NT lethal: kills 2HG-producing HT-1080-NT fibrosarcoma cells; HT-1080-NT fibrosarcoma viability, CellTiter-Glo ATP luminescence, 48 h; Potency, µM (doses to about 46.1 µM), for the others: at the highest dose activity, negative = less viability, usual class: cytotoxic; hit rate 1.6% among 360,000; AID 686970;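 also: NT is the 2HG producing partner of a matched IDH1 knockdown line; 0% = DMSO-treated cells and -100% = media-only wells without cells; nearly all actives have a fitted effect of over 55% in size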
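Viability of the 2HG-overproducing fibrosarcoma line after 48 hours of compound exposure at 37 degrees C was determined by luminescence with CellTiter-Glo, and concentration-effect curves were then fitted and categorized.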
TDP1 cell CPT: growth inhibition of DT40 Tdp1-/-;hTDP1 cells with camptothecin (screen for TDP1 inhibitors); chicken DT40 Tdp1-/-;hTDP1 cells + 20 nM CPT, ATP luminescence, 48 h; Potency, µM (titrated, usually from 46.2 µM), for inactives: at the top dose activity change, negative = growth inhibition, actives largely listed as inhibitors; hit rate 12% among 420,000; also: nearly all actives have a fitted effect of over 55% in size
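Chicken DT40 Tdp1-/- cells stably complemented with human TDP1 were seeded at 400 cells/well in medium containing 20 nM camptothecin, exposed to pin-transferred compounds, and grown at 37 °C for at least 48 hr. Viability was read as ATP luminescence.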
KB-3-1 tox: KB-3-1 parental cell cytotoxicity; KB-3-1 viability, CellTiter-Glo ATP luminescence, 72 h; Potency, µM (titrated, usually from 46.1 µM), most hits filed as cytotoxic; hit rate 1.4% among 400,000; AID 1347075; also: nearly all actives have a fitted effect of over 60% in size
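Parental KB-3-1 viability, qHTS format: 72 h compound exposure, 37 °C; CellTiter-Glo; media-only wells and DMSO plates as controls; concentration-effect fits on corrected data.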
KB-V1 MDR tox: KB-V1 MDR subline cytotoxicity; KB-V1 MDR cells viability, CellTiter-Glo, 72 h; Potency, µM (highest dose often 46.1 µM), hits mostly cytotoxic; hit rate 3.4% among 400,000; AID 1347076; also: nearly all actives have a fitted effect of over 60% in size
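KB-V1 MDR subline cells in DMEM (phenol-red free, 10% FBS) exposed to compounds in qHTS concentration series for 72 h at 37 degrees C. Viability read by CellTiter-Glo luminescence; concentration-effect curves fitted after normalization and correction.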
HT1080 IDH1KD tx: kills HT-1080 cells with IDH1 knockdown; HT-1080 IDH1 knockdown viability, ATP luminescence, 48 h; Potency, µM (doses to about 46.1 µM), for the others: at the highest dose activity, negative = toxicity, hits mostly cytotoxic; hit rate 2% among 360,000; AID 686971;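 also: 0% = DMSO wells and -100% = cell-free medium wells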
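Cytotoxicity counter-line: IDH1KD HT-1080, 48 h, CellTiter-Glo. Curves classed by r2, magnitude and activity.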
DT40 TDP1 no CPT: qHTS for Inhibitors of human tyrosyl-DNA phosphodiesterase 1 (TDP1): qHTS in cells in absence of CPT; Potency, µM (top dose mostly 46.2 µM), inactives show top-dose activity change, negative = growth inhibition, usual class: inhibitors; DT40 Tdp1-/- hTDP1 cells, no CPT, ATP luminescence, 48 h; hit rate 15% among 420,000; AID 686978, 2013; also: nearly all actives have a fitted effect of over 55% in size
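Growth of hTDP1-complemented DT40 Tdp1-knockout cells is measured by ATP luminescence after at least 48 hr compound exposure at 37 °C, with DMSO substituting for the 20 nM CPT used in the parallel screen.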
* marks the source's active call; other numbers are inactive results; i = inactive; u = inconclusive; x = no result shown; [ ] = dose if it differs, or a comment. Calls follow the shape of the dose curve; as a rule, active = well fitted curve in the direction sought with a large enough effect; inconclusive = small, poorly fitted or top-dose-only effect, or another doubt; inactive = no such curve, though single readings can be large; an effect the other way counts as inactive or inconclusive. Unless noted, % is scaled to controls: 0 for no effect and ±100 for the full control effect; potency is read from the fitted curve at half-maximal effect.

SMILES	HT1080NT lethal	TDP1 cell CPT	KB-3-1 tox	KB-V1 MDR tox	HT1080 IDH1KD tx	DT40 TDP1 no CPT
COc1ccc(S(=O)(=O)N2CCC(Nc3ccccc3Cl)CC2)cc1	0.9%	-21.4%	u	i	1.6%	-12.6%
COc1cc(NC(=O)Cn2nc(C(F)(F)F)c3c2CCCC3)cc(OC)c1OC	-9.0%	23.1µM*	u	i	-20.6%	10.3µM*
CCc1noc(-c2ccc(N3CCC(C)CC3)c([N+](=O)[O-])c2)n1	x	18.4µM*	i	i	x	u
CCCCn1cnc2cc(NCc3ccncc3)ccc21	10.6%	-19.7%	i	u	8.3%	-26.1%
COc1ccc(CNc2ncnc3cc(OC)c(OC)cc23)cc1OC	-2.8%	4.1%	i	u	-10.4%	-4.9%
Cc1ccc2nc(N/N=C\c3ccc([N+](=O)[O-])o3)nc(-c3ccccc3)c2c1	u	23.1µM*	25.9µM*	18.4µM*	10.4%	u
Cc1ccc(S(=O)(=O)c2nnn3c2nc(NC(C)C)c2sccc23)cc1	x	-10.8%	i	i	x	-18.8%
CCCCCC(=O)NNC1CC(=O)N(c2cccc(OCC)c2)C1=O (stereo not given)	-5.5%	7.6%	i	i	5.5%	8.2%
Cc1ccc(C)c(NC(=S)N2CCC(C(=O)c3ccc(F)cc3)CC2)c1	-1.2%	-1.3%	i	i	3.0%	-26.7%
COc1ccc(-c2csc(NC(=O)CSCC(=O)Nc3cc(C)on3)n2)cc1OC	-2.8%	u	i	i	-8.8%	u
COc1ccc(NC(=O)CSc2oc(-c3ccco3)nc2S(=O)(=O)c2ccccc2)c(OC)c1	x	u	i	i	x	u
Cc1cccc(C(=O)Nc2cccc(C(=O)NC3CCCC3)c2)c1	4.0%	u	i	i	-1.8%	u
CCOC(=O)C1=NOC2(C1)C(=O)Nc1ccc(OC(F)(F)F)cc12 (stereo not given)	u	u	i	i	u	16.4µM*
CC(O)[C@H]1CN=C(N)N1CCCCC1CCCCC1 (stereo not given in full)	-24.3%	9.2µM*	u	u	-7.2%	8.2µM*
Cc1nc(-c2cccc(NC(=O)c3ccc(-n4nccc4C)cc3)c2)cs1	-9.0%	u	u	u	-14.2%	20.6µM*
CCn1ccnc1CN(C)Cc1cn(-c2cccc(C)c2)nc1-c1cccc(F)c1	-16.2%	16.4µM*	u	u	-28.5%	u
CN1OC[C@@H]2CN(C(=S)NCCc3ccccc3)[C@H](c3ccc(N4CCCCC4)cc3)C[C@@H]21	10.2%	16.4µM*	i	i	7.2%	u
COc1cccc(OCC(=O)NNC(=O)c2ccc3ccccc3c2)c1	4.9%	4.6%	i	i	3.9%	22.4%
CCn1ccc2cc(S(=O)(=O)N3CCC(C(=O)NCc4cccc(C)c4)CC3)ccc21	x	u	i	i	x	u
